Out of some 11,000 compounds screened, about 310 (2.8%) were called active. Cut-off read from the data, not from the text of the source: active = activity change below about -85%; inactive = the rest. The entries come from a sample that favours actives as a whole.

The test system of the experiment is intestinal alkaline phosphatase [Mus musculus]. Briefly: mouse intestinal phosphatase enzyme activation – biochemical, luminescence, single concentration, confirmation (AID 434970). To be noted: purified mouse IAP, CDP-Star luminescence, 30 min, at 10 µM; activation factor: measured here: IAP activation factor, stronger effect = higher value; activity change, negative = activation: stronger effect = lower value.
With `COc1ccccc1NS(=O)(=O)c1ccc(C)c(C(N)=O)c1`, the activation factor stood at 0.925 and the activity change, negative = activation was 7.5% (inactive).
Taken in the same sequence, the figures for `Cc1oc(-c2ccccc2F)nc1CN1CCC(C(=O)NC2CCCc3ccccc32)CC1` (stereo not given) were 1.12 and -12.4% (inactive).
For the compound `Cc1ccc(NC(=S)NCCSc2ccc(Cl)cc2)cc1`, the activation factor was 1.45 and the activity change, negative = activation is -45.4% (inactive).
Regarding `COc1ccc(NC(=O)NC2CC3CCCC(C2)N3Cc2ccccc2)cc1` (stereo not given), the activation factor came to 2.71 and the activity change, negative = activation is -171% (active).
Taken in the same sequence, the figures for `Cc1nnc(SCCC(C)C)[nH]c1=O` were 1.13 and -12.6% (inactive).
`CC(=O)Nc1ccc(NS(C)(=O)=O)cc1`: the activation factor was found to be 0.891 and the activity change, negative = activation was 10.9% (inactive).
In the case of `O=C(Nc1ccc(Cl)cc1)Nc1ccc(N2CCOCC2)cc1`, the activation factor turned out to be 1.17 and the activity change, negative = activation is -16.9% (inactive).
As to `Cc1cc(NC(=O)CC23CC4CC(C2)CC(CC(=O)Nc2cc(C)on2)(C4)C3)no1`, the activation factor is 1.02 and the activity change, negative = activation was -1.55% (inactive).
As for `CCOc1ccc2[nH]c3c(NCCC(C)C)ncnc3c2c1`, the activation factor was 1.85 and the activity change, negative = activation was -84.7% (inactive).
Turning to `O=C(Nc1ccc(F)cc1F)Nc1csc2ccccc12`, the activation factor was determined as 1.77 and the activity change, negative = activation was -77.3% (inactive).
For the compound `CCOC(=O)c1ccc(NC(=O)NCc2ccccc2OC)cc1`, the activation factor came out at 1.8 and the activity change, negative = activation was -79.8% (inactive).
In the case of `Cc1ccc(NC(=O)Cn2cccc2)c(C)c1`, the activation factor came to 1.01 and the activity change, negative = activation was -1.25% (inactive).
For the compound `C#CCOCCOCCOCCNc1nc(N2CCN(C(=O)CCCCCCCCCCNC(=O)[C@H](CCCCN)n3cc(C)nn3)CC2)nc(N2CCN(C(=O)CCCCCCCCCCNC(=O)[C@@H]([C@H](C)CC)n3cc(CCCCCN)nn3)CC2)n1`, the activation factor was 3.63 and the activity change, negative = activation was -263% (active).
Take `S=C(Nc1ccc(Cl)cc1)NC1CC2CCC(C1)N2Cc1ccccc1` (stereo not given): the activation factor turned out to be 1.64 and the activity change, negative = activation was -64% (inactive).
For `COc1ccc(CN2C3CCCC2CC(NC(=O)Nc2cccc(C)c2)C3)cc1` (stereo not given) the same measures were 10.5 and -954% (active).
For `COC(=O)CCN(C(=O)C1C2CC3CC(C2)CC1C3)c1ccccn1` (stereo not given), the activation factor stood at 0.948 and the activity change, negative = activation is 5.2% (inactive).
Taken in the same sequence, the figures for `O=C(Nc1cccc(-c2cccc(Cl)c2)c1)C1CCN(CC2CCOC2)CC1` (stereo not given) were 2.32 and -132% (active).
Regarding `CC[C@]12c3[nH]c4cc(CCC(=O)N(C)C)ccc4c3CCN1C(=O)[C@@H](CC(=O)NC/C=C(\C)CCC=C(C)C)C[C@@H]2C(=O)N1CCN(C(=O)C2CC2)CC1`, the activation factor is 1.09 and the activity change, negative = activation was -9.3% (inactive).
For the compound `Cc1ccc(Cl)cc1NC(=S)NCCCSC1CCCCC1`, the activation factor was found to be 1.29 and the activity change, negative = activation was -28.8% (inactive).
Taken in the same sequence, the figures for `OC[C@@H]1CC[C@@H](Cc2ccc(-c3ccccc3)cc2)O1` were 1.07 and -7.05% (inactive).
Consider `Cc1nn(Cc2ccc(Cl)cc2)c(C)c1NC(=O)c1c(-c2ccccc2)noc1C`, for which the activation factor turned out to be 1.03 and the activity change, negative = activation is -2.7% (inactive).
For the compound `S=C(NCCc1ccc(Cl)cc1)Nc1ccc(Cl)cc1Cl`, the activation factor came out at 1.36 and the activity change, negative = activation is -36.1% (inactive).
For `Cc1ccc(NC(=O)C2CCN(C(=O)NC3CCCCC3)CC2)c(C)c1` the same measures were 1.02 and -1.95% (inactive).
Take `COc1ccc(CNC(=O)C(C)n2ccc3cc(S(=O)(=O)N4CCCCCC4)ccc32)cc1` (stereo not given): the activation factor was 1.91 and the activity change, negative = activation was -90.9% (inactive).
`CCC(C)(C)NC(=O)C(c1ccccc1)N(C(=O)c1csnn1)C1CC1` (stereo not given): the activation factor is 0.99 and the activity change, negative = activation is 1% (inactive).
Take `CCc1cc(Cn2nc(-c3ccccc3)cc2C(=O)NCc2cccs2)on1`: the activation factor was determined as 1.89 and the activity change, negative = activation is -88.9% (inactive).
Consider `COc1ccc(Cl)cc1C(=O)Nc1ccc2c(c1)OCO2`, for which the activation factor was determined as 1.1 and the activity change, negative = activation is -10.2% (inactive).
Take `Cc1ccc(NC(=O)CSCC(=O)O)c(C)c1`: the activation factor turned out to be 1.07 and the activity change, negative = activation is -7.15% (inactive).
Consider `Cc1cc(C)cc(NC(=S)NCc2ccc3c(c2)OCO3)c1`, for which the activation factor turned out to be 1.81 and the activity change, negative = activation was -80.9% (inactive).
Regarding `CC1CCCCC1NC(=S)Nc1ccc(SC(F)F)cc1` (stereo not given), the activation factor is 1.52 and the activity change, negative = activation is -51.8% (inactive).
Regarding `O=C(Cn1cnc2c(NCc3ccccc3)ncnc21)NCc1ccc2[nH]ccc2c1`, the activation factor amounted to 1.1 and the activity change, negative = activation is -9.85% (inactive).
On to `CSc1cccc(NC(=O)Nc2ccc(Cl)cc2)c1`, for which the activation factor amounted to 2.06 and the activity change, negative = activation was -106% (active).
Turning to `COc1ccc(CCNc2nc(-c3ccco3)cc(C(F)(F)F)n2)cc1OC`, the activation factor amounted to 0.889 and the activity change, negative = activation is 11.2% (inactive).
With `CC(C)CNC(=O)c1ccccc1NC(=O)Nc1ccccc1`, the activation factor was 0.949 and the activity change, negative = activation is 5.15% (inactive).
Taken in the same sequence, the figures for `CCN1C(=O)[C@H]2[C@H]3CN=C(SC)N3[C@@](CC)(C(=O)OC)[C@H]2C1=O` were 0.957 and 4.3% (inactive).
In the case of `CCn1c(CC(=O)Nc2ccc(C)cc2)nnc1SCC(=O)NCc1ccccc1`, the activation factor was 1 and the activity change, negative = activation was -0.4% (inactive).
For `CCOCCCNC(=O)C(C)NS(=O)(=O)c1ccc(C)cc1` (stereo not given) the same measures were 0.903 and 9.65% (inactive).
On to `COc1ccccc1C(CC(=O)Nc1ccc(Cl)cc1)c1ccc(OC(C)C)cc1` (stereo not given), for which the activation factor was determined as 1.91 and the activity change, negative = activation was -90.9% (active).
As to `COc1ccc(-c2noc(CCC(=O)N3CCN(c4ccc(C(F)(F)F)cc4)CC3)n2)cc1`, the activation factor worked out at 1.05 and the activity change, negative = activation is -4.65% (inactive).
Turning to `O=C(NCc1ccc2c(c1)OCO2)C1CCCN1C(=O)Nc1cccc(Cl)c1` (stereo not given), the activation factor is 1.03 and the activity change, negative = activation was -2.95% (inactive).

The record behind these values is PubChem BioAssay AID434970 (Sanford-Burnham Center for Chemical Genomics, 2010).
